A selection: hits, their analogues and other compounds. The true share with any hit is near 11%.
BAZ2B inh: inhibitors of human BAZ2B bromodomain; Q9UIF8; 360,000 compounds, 4.4% hits; AID 504333; Potency, µM (doses to about 114 µM), inactives show at the top dose activity change, negative = inhibition, actives largely listed as inhibitors; AlphaScreen BAZ2B-H3K14Ac peptide displacement; note: % is set by controls: 0 for no effect and ±100 for the full control effect; nearly all actives have a fitted effect of over 60% in size
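Inhibition is scored as reduced AlphaScreen emission. The BAZ2B/b-H3(5-23)K14Ac complex (50 nM each) in PBS pH 7.4, 0.01% Tween-20 meets compound (up to 110 uM) for 30 min at RT before bead addition.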
L3MBTL1 block: L3MBTL1 (human) inhibition. Q9Y468. AlphaScreen L3MBTL1–H3K9me1 peptide binding. Potency, µM (top dose mostly 57.1 µM), for the others: at the highest dose activity, negative = inhibition, actives largely listed as inhibitors. 230,000 compounds, 0.66% hits. AID 485360; note: % is set by controls: 0 for no effect and ±100 for the full control effect; nearly all actives have a fitted effect of over 60% in size
Target sequence (Q9Y468 whole entry, looked up): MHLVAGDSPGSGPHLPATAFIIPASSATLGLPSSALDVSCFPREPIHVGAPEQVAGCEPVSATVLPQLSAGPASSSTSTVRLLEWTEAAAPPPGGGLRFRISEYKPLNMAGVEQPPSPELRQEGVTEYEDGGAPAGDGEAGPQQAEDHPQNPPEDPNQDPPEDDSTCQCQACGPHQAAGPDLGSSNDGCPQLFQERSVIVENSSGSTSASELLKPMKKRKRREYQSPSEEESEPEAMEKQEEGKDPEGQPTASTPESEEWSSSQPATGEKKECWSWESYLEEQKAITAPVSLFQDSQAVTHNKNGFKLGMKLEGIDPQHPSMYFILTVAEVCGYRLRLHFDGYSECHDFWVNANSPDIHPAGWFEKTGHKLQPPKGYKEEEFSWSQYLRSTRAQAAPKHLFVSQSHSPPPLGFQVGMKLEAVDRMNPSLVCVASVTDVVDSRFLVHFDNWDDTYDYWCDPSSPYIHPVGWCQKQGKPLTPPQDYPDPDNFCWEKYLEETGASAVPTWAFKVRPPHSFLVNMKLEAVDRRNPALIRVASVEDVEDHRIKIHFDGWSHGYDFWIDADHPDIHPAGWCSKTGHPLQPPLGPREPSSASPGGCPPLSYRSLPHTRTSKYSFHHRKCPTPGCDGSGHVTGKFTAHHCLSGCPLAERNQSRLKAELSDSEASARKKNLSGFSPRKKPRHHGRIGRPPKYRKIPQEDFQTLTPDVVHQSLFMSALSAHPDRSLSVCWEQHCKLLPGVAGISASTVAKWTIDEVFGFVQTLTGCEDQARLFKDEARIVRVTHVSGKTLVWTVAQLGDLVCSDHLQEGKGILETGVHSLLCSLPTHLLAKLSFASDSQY
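L3MBTL1 (50 nM) pre-complexed 30 min with biotinylated H3(1-15)K9me1 peptide (75 nM), then compounds added for 30 min at room temperature; AlphaScreen streptavidin donor/nickel chelate acceptor beads (10 ug/mL final) read after 30 min dark incubation.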
G9a block: G9a (human) methyltransferase inhibition. Q96KQ7. G9a H3K9 monomethylation, AlphaScreen, 2 h. Potency, µM (series often up to 102 µM), inactives show at the highest dose activity, negative = inhibition, hits mostly inhibitors. 350,000 compounds, 8.8% hits. AID 504332; note: % is set by controls: 0 for no effect and ±100 for the full control effect; nearly all actives have a fitted effect of over 75% in size
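Using a bead-based AlphaScreen, monomethylated H3K9 product from 2 h room-temperature reactions (G9a 20 nM, peptide 500 nM, SAM 20 uM) was detected with 0.5 ug/mL rabbit anti-H3K9me1 antibody.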
JMJD2A Tudor: inhibitors of human JMJD2A Tudor domain; AlphaScreen JMJD2A-Tudor / H3K4me3 peptide binding; Potency, µM (top dose mostly 114 µM), without a hit: top-dose activity change, negative = inhibition, most hits filed as inhibitors; 390,000 compounds, 4.4% hits; AID 504339; note: % is set by controls: 0 for no effect and ±100 for the full control effect; nearly all actives have a fitted effect of over 50% in size
HP1b binding inh: blocks HP1-beta chromodomain binding to methylated histone tails; AID 540317; 390,000 compounds, 0.56% hits; AlphaScreen HP1-beta / biotin-H3K9me3 peptide binding; P83916; Potency, µM (highest dose often 114 µM), for the others: at the top dose activity change, negative = inhibition, usual class: inhibitors; note: nearly all actives have a fitted effect of over 70% in size
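HP1-beta protein (50 nM final) preincubated 30 min at room temperature with biotinylated H3(1-18)K9me3 peptide (50 nM) in PBS pH 7.4, 0.01% Tween-20, then compound added for 30 min. AlphaScreen streptavidin donor/nickel chelate acceptor beads (10 ug/mL final), 30 min dark, luminescence read.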
Active calls of the source: *; ? = inconclusive; / = no result shown; ! = not confirmed by another sample; [ ] = dose if it differs, or a comment. Calls come from the whole dose curve; as a rule, active = well fitted inhibition curve with a large enough effect; inconclusive = small, poorly fitted or top-dose-only effect; inactive = no such curve, though single readings can be large or run the other way. Potency is the fitted concentration of half-maximal effect.

SMILES	BAZ2B inh	L3MBTL1 block	G9a block	JMJD2A Tudor	HP1b binding inh
CCCN1C(=O)/C(=C2/C=Cc3ccccc3N2CC)SC1=S	2.8µM*	?	3.2µM*	5.6µM*	3.2µM*
CCOC(=O)C1CCCN(C(=O)Cc2ccc(Cl)cc2)C1 (stereo unspecified)	2%	/	2%[59 µM]	15%	27%
CC[C@@H](C)C(N)C(=O)O (stereo partly specified)	/	/	1%[12.7 µM]	/	/
COc1ccc(-c2nc(CS(=O)CC(=O)NCc3ccccc3OC)c(C)o2)cc1 (stereo unspecified)	-13%	/	?	-15%	16%
COc1ccccc1N=c1scc(-c2ccc3c(c2)NC(=O)CO3)n1CC1CCCO1 (stereo unspecified)	45µM*	/	?	?	?
Cc1ccc(N2C(=O)CS(=O)(=O)C23C(=O)N(Cc2ccccc2F)c2ccccc23)cc1Cl (stereo unspecified)	-11%	/	-37%[59 µM]	-6%	22%
Cc1ccc(NC(=O)C2CCCN(c3cnccn3)C2)cc1Cl (stereo unspecified)	-35%	/	-8%[59 µM]	-7%	20%
C=CCn1c(C(CCC(C)C)CC(C)(C)O)n[nH]c1=S (stereo unspecified)	10%	0%	?	7.1µM*	-8%
Cc1ccc(S(=O)(=O)c2nc(-c3ccccc3Cl)oc2N(C)C)cc1	-1%	/	/	-23%	10%
Cc1cc(=O)c2c(C)ccc(C)c2[nH]1	-3%	/	25%	-11%	23%
O=c1cnc2cnc(Oc3ccccc3)nc2n1CCc1ccccc1	/	/	-4%[12.7 µM]	/	/
CC(Oc1ccccc1)C(=O)Nc1nc(-c2ccncc2)cs1 (stereo unspecified)	3%	0%	-9%[12.7 µM]	-10%	31%
Cc1ccc2onc(CC(=O)Nc3ccc(C(C)C)cc3)c2c1	-21%	/	-2%[59 µM]	-14%	21%
COc1ccc(-n2c(/C=C/c3cccc(C(F)(F)F)c3)nc3ccccc3c2=O)cc1Cl	0%	/	1%[59 µM]	-8%	21%
O=C(CCN1C(=O)/C(=C/c2ccc(Cl)cc2)SC1=S)Nc1cccc(C(=O)O)c1	32µM*	/	45µM*	50µM*	-39%
Cc1ccc(NC(=O)CN2C(=O)c3cccnc3Sc3ccccc32)cc1C	-4%	/	15%[59 µM]	-10%	17%
COc1ccc(Cl)cc1N=C1NC(=O)CC(C(=O)Nc2ccccc2C(F)(F)F)S1 (stereo unspecified)	-27%	/	?	-21%	10%
Cc1cccc(OC(=O)CSc2nnc(-c3ccc4c(c3)OCO4)o2)c1C	0%	/	-35%[59 µM]	-5%	31%
CCCOc1ccc(C2/C(=C(/O)c3ccc(F)cc3)C(=O)C(=O)N2CCCN(C)C)cc1 (stereo unspecified)	3%	9%	40µM*	-13%	18%
CCCC(=O)N(c1ccc2oc(-c3ccccc3)c(C(=O)OCC)c2c1)S(=O)(=O)c1ccc(C)cc1	-1%	/	-17%[59 µM]	-25%	66%
O=c1cc(CO)oc(CN2CCN(c3cccc(C(F)(F)F)c3)CC2)c1O	?	/	?	-16%	24%
O=C(/C=C/c1ccc(F)cc1)NC(=S)N1CCCCC1c1cccnc1 (stereo unspecified)	-20%	/	?	?	-7%
N=c1c2c(ncn1-c1ccccc1)Oc1ccc3ccccc3c1C2c1ccc2c(c1)OCCO2 (stereo unspecified)	/	/	/	22µM*	/
COc1ccc(-c2nnc3ccc(SC(C)C)nn23)cc1OC	/	/	/	5%[57.1 µM]	16%[57 µM]
COc1ccc(-c2nc(C#N)c(N3CCCCCC3)o2)cc1	28µM*	?	?	?	-28%
SMILES	BAZ2B inh	L3MBTL1 block	G9a block	JMJD2A Tudor	HP1b binding inh
Cc1ccc(OCC(=O)c2ccc(Cl)s2)c([N+](=O)[O-])n1	50µM*	-30%	50µM*	56µM*	-13%
COc1cccc(/C=C2\SC(=S)N(C(C)C(=O)NC3C=CS(=O)(=O)C3)C2=O)c1 (stereo unspecified)	40µM*	/	?	?	-19%
CC1=Nn2c(nnc2-c2ccccn2)SC1	50µM*	-5%	-21%[12.7 µM]	22µM*	32%
Cc1oc2c(c1C(=O)Nc1ccc(Cl)cc1F)C1=NCCN1C=N2	-8%	/	2%[59 µM]	-24%	80%
COc1ccc(/C=C2\SC(=S)N(C(Cc3ccccc3)C(=O)O)C2=O)cc1 (stereo unspecified)	40µM*	?	25µM*	?	?
Cc1ccccc1-c1noc(-c2cccnc2N2CCN(c3ccccc3)CC2)n1	?	/	-43%[59 µM]	-3%	53%
Cc1ccc(C)c(NC(=O)c2nc(S(C)(=O)=O)ncc2N(Cc2ccc(C(C)(C)C)cc2)Cc2ccco2)c1	?	/	?	-18%	20%
COC(=O)[C@@]1(Cc2ccc(F)cc2)[C@H]2c3cc(C(=O)N(C)C)n(C[C@H](O)CO)c3C[C@H]2CN1C(=O)c1ccccc1	-37%	-9%	-17%	-18%	22%
COc1ccccc1-c1nc2s/c(=C\c3cccs3)c(=O)n2n1	-33%	/	2.8µM*	-5%[11.4 µM]	-38%
CC1CC(C)CN(CCCSc2ccccc2)C1 (stereo unspecified)	?	-15%	?	28µM*	?
Cn1c(CCc2ccccc2)n[nH]c1=S	4%	3%	?	28µM*	42%
Clc1ccc(OCCCCCN2CCCC2)c(Br)c1	79µM*	-10%	?	2µM*	?
CSC1=NC(C(Cl)(Cl)Cl)N=C(c2ccc(C)cc2)N1 (stereo unspecified)	-20%	18%	14µM*	-5%	59%
CCOC(=O)c1n[nH]n(-c2cc(Cl)cc(Cl)c2)c1=O	12%	?	3%	7%	43%
O=C(CSc1nccc(=O)[nH]1)c1cc2ccccc2o1	-22%	-12%	0%[59 µM]	-20%	22%
O=C1c2ccccc2C(=O)N1CCc1ccccc1	/	/	/	56µM*	?
OCCNCCOc1ccccc1F	0%	9%	-1%[59 µM]	-7%	33%
Cc1ccc(-c2cnc(-c3ccccc3C(=O)O)o2)cc1	-16%	/	50µM*	-20%	20%
O=C(CSc1nnc(-c2ccccn2)o1)Nc1ccccc1C(F)(F)F	50µM*	/	71µM*	-18%	5%
C[C@H](NC(=O)c1ccccc1)C(=O)Nc1nc(-c2ccccn2)cs1	14µM*	/	-3%	79µM*	36%
Cc1nn(-c2nnc(NC3CCCCC3)nn2)c(C)c1Br	14µM*	?	22µM*	45µM*	?
O=C(Cn1cc(SCc2cccc(Cl)c2)c2ccccc21)N1CCOCC1	-22%	-3%	32µM*!	-11%	31%
Cc1ccc(-c2c(C#N)c(N)nc3c2CCCC3)o1	?	?	7.9µM*	-10%	40%

Screening data: PubChem BioAssay, National Center for Advancing Translational Sciences (NCATS)
